# Source: PubChem BioAssay AID1159580 (chemical genetic matrix, 2015)
# Values joined by “and” are separate entries in the source; they are usually repeats but may differ in a detail not shown here. Equal values may be shown once. About 2,000 (36%) of roughly 5,500 compounds were called active. Roughly 18% stayed inconclusive and do not appear here. This is one part of the list. Unmarked numbers belong to inactive results. Cut-off read from the data, not from the text of the source: active = normalized growth mostly below about 0.91 (no sharp cut-off); inconclusive = no clear call, values can overlap the other calls; inactive = mostly above about 0.92.
# Test: chemical genetic growth profiling, strain panel (AID 1159580);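 note: tested at 20 µM; growth read once vehicle control cultures reached saturation at 30 °C; 1 = growth at the plate median or of vehicle wells; lower values mean less growth of the strain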
# Conditions: S. cerevisiae deletion strains, growth OD
smiles,measurement,setting,value
CC1CC[C@@]2(OC1)O[C@H]1CC3C4CC[C@@H]5C[C@@H](O)CC[C@]5(C)C4CC[C@]3(C)[C@H]1[C@@H]2C (stereo partly specified),normalized growth,"locus YAL013W, strain DEP1, active compounds read low",1.03
same,normalized growth,"locus YAL021C, strain ccr4, active compounds read low",1.05
same,normalized growth,"locus YAL026C, strain drs2, active compounds read low",1.02
same,normalized growth,"locus YAL030W, strain snc1, active compounds read low",1.03
same,normalized growth,"locus YBL061C, strain skt5, active compounds read low",1.02
same,normalized growth,"locus YBR009C, strain hhf1, active compounds read low",1.01
same,normalized growth,"locus YBR021W, strain FUR4, active compounds read low",1.02
same,normalized growth,"locus YBR023C, strain chs3, active compounds read low",1.05
same,normalized growth,"locus YBR171W, strain sec66, active compounds read low",1.04
same,normalized growth,"locus YBR229C, strain ROT2, active compounds read low",1.01
same,normalized growth,"locus YBR231C, strain swc5, active compounds read low",1.02
same,normalized growth,"locus YBR279W, strain paf1, active compounds read low",1.02
same,normalized growth,"locus YCL011C, strain gbp2, active compounds read low",1.06
same,normalized growth,"locus YCL016C, strain dcc1, active compounds read low",1.02
same,normalized growth,"locus YCL029C, strain bik1, active compounds read low",1.01
same,normalized growth,"locus YCL061C, strain MRC1, active compounds read low",1.02
same,normalized growth,"locus YCL069W, strain vba3, active compounds read low",1.05
same,normalized growth,"locus YCR088W, strain abp1, active compounds read low",1.03
same,normalized growth,"locus YDL005C, strain med2, active compounds read low",1.03
same,normalized growth,"locus YDL035C, strain GPR1, active compounds read low",1.07
same,normalized growth,"locus YDL040C, strain nat1, active compounds read low",1.02
same,normalized growth,"locus YDL074C, strain BRE1, active compounds read low",1.11
same,normalized growth,"locus YDL101C, strain DUN1, active compounds read low",1.02
same,normalized growth,"locus YDL134C, strain PPH21, active compounds read low",1.03
same,normalized growth,"locus YDL185W, strain tfp1, active compounds read low",1
same,normalized growth,"locus YDL192W, strain arf1, active compounds read low",1.01
same,normalized growth,"locus YDR001C, strain nth1, active compounds read low",1.05
same,normalized growth,"locus YDR069C, strain doa4, active compounds read low",1.06
same,normalized growth,"locus YDR101C, strain arx1, active compounds read low",1.01
same,normalized growth,"locus YDR137W, strain rgp1, active compounds read low",0.984
same,normalized growth,"locus YDR150W, strain NUM1, active compounds read low",1.03
same,normalized growth,"locus YDR159W, strain sac3, active compounds read low",1.01
same,normalized growth,"locus YDR162C, strain NBP2, active compounds read low",1.04
same,normalized growth,"locus YDR195W, strain ref2",1.17 [resistant] (active)
same,normalized growth,"locus YDR297W, strain sur2, active compounds read low",1.02
same,normalized growth,"locus YDR318W, strain mcm21, active compounds read low",1.01
same,normalized growth,"locus YDR334W, strain swr1, active compounds read low",1.05
same,normalized growth,"locus YDR335W, strain msn5, active compounds read low",1.06
same,normalized growth,"locus YDR388W, active compounds read low",1.02
same,normalized growth,"locus YDR392W, strain spt3, active compounds read low",1.03
same,normalized growth,"locus YDR502C, strain sam2, active compounds read low",0.997
same,normalized growth,"locus YEL003W, strain gim4, active compounds read low",1.08
same,normalized growth,"locus YEL037C, strain rad23, active compounds read low",1.2 [resistant] (active)
same,normalized growth,"locus YEL061C, strain CIN8 (second series), active compounds read low",1.08
same,normalized growth,"locus YER015W, strain faa2, active compounds read low",1.03
same,normalized growth,"locus YER016W, strain bim1, active compounds read low",1.02
same,normalized growth,"locus YER110C, active compounds read low",0.997
same,normalized growth,"locus YER111C, strain swi4, active compounds read low",1.28 [resistant] (active)
same,normalized growth,"locus YER155C, strain BEM2 (second series), active compounds read low",1.09
same,normalized growth,"locus YER155C, strain BEM2, active compounds read low",1
same,normalized growth,"locus YER167W, strain BCK2, active compounds read low",1.02
same,normalized growth,"locus YFR010W, strain ubp6, active compounds read low",1.06
same,normalized growth,"locus YGL078C, strain dbp3, active compounds read low",1.02
same,normalized growth,"locus YGL086W, strain mad1, active compounds read low",1
same,normalized growth,"locus YGL167C, strain pmr1, active compounds read low",1.02
same,normalized growth,"locus YGL173C, strain kem1, active compounds read low",1.02
same,normalized growth,"locus YGL227W, strain vid30, active compounds read low",1.03
same,normalized growth,"locus YGL240W, strain doc1, active compounds read low",1.02
same,normalized growth,"locus YGL248W, strain PDE1, active compounds read low",1.06
same,normalized growth,"locus YGL253W, strain hxk2, active compounds read low",1.07
same,normalized growth,"locus YGR135W, strain pre9, active compounds read low",1.01
same,normalized growth,"locus YGR252W, strain gcn5, active compounds read low",1.05
same,normalized growth,"locus YHR013C, strain ard1, active compounds read low",1.04
same,normalized growth,"locus YHR027C, strain rpn1, active compounds read low",1.03
same,normalized growth,"locus YHR030C, strain SLT2, active compounds read low",0.965
same,normalized growth,"locus YHR079C, strain IRE1 (second series), active compounds read low",0.993
same,normalized growth,"locus YHR079C, strain IRE1, active compounds read low",0.97
same,normalized growth,"locus YHR094C, strain hxt1, active compounds read low",1.01
same,normalized growth,"locus YHR129C, strain ARP1, active compounds read low",1.05
same,normalized growth,"locus YHR142W, strain chs7, active compounds read low",1.18 [resistant] (active)
same,normalized growth,"locus YIL066C, strain RNR3, active compounds read low",1.03
same,normalized growth,"locus YIL073C, strain SPO22, active compounds read low",1.12
same,normalized growth,"locus YIL125W, strain kgd1, active compounds read low",0.999
same,normalized growth,"locus YIR030C, strain dcg1, active compounds read low",1
same,normalized growth,"locus YJL092W, strain hpr5, active compounds read low",1.02
same,normalized growth,"locus YJL095W, strain BCK1 (second series), active compounds read low",1.01
same,normalized growth,"locus YJL095W, strain BCK1, active compounds read low",1.06 and 0.993
same,normalized growth,"locus YJL115W, strain asf1, active compounds read low",1.03
same,normalized growth,"locus YJL134W, strain LCB3, active compounds read low",1.02
same,normalized growth,"locus YJL154C, strain vps35, active compounds read low",1.11 [resistant] (active)
same,normalized growth,"locus YJL164C, strain tpk1, active compounds read low",1.02
same,normalized growth,"locus YJL166W, strain qcr8, active compounds read low",1.02
same,normalized growth,"locus YJL168C, strain set2, active compounds read low",0.988
same,normalized growth,"locus YJL187C, strain SWE1 (second series), active compounds read low",1.04
same,normalized growth,"locus YJL187C, strain SWE1, active compounds read low",1.01
same,normalized growth,"locus YJR043C, strain POL32, active compounds read low",1.05
